DT40 TDP1 no CPT – qHTS for Inhibitors of human tyrosyl-DNA phosphodiesterase 1 (TDP1): qHTS in cells in absence of CPT | DT40 Tdp1-/- hTDP1 cells, no CPT, ATP luminescence, 48 h | Potency, µM (top dose mostly 46.2 µM), for the others: at the top dose activity change, negative = growth inhibition, usual class: inhibitors | hit rate 15% among 420,000; note: potency is the fitted concentration of half-maximal effect; % is set by controls: 0 for no effect and ±100 for the full control effect; nearly all actives have a fitted effect of over 55% in size
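Chicken DT40 Tdp1-/- cells complemented with human TDP1, screened without camptothecin (DMSO vehicle only), 400 cells/well. Compounds pin-transferred, cells incubated at 37 °C for at least 48 hr. Growth read as ATP-dependent luminescence (CellTiter-Glo, 30 min at RT).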
DT40 TDP1 CPT – qHTS for Inhibitors of human tyrosyl-DNA phosphodiesterase 1 (TDP1): qHTS in cells in presence of CPT. Potency, µM (doses to about 46.2 µM), without a hit: top-dose activity change, negative = growth inhibition, hits mostly inhibitors. chicken DT40 Tdp1-/-;hTDP1 cells + 20 nM CPT, ATP luminescence, 48 h. hit rate 12% among 420,000; note: potency is the fitted concentration of half-maximal effect; % is set by controls: 0 for no effect and ±100 for the full control effect; nearly all actives have a fitted effect of over 55% in size
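Chicken DT40 Tdp1-/- cells complemented with human TDP1, 400 cells/well, exposed to compounds plus 20 nM camptothecin for at least 48 h at 37 C; viability read as ATP content by CellTiter-Glo luminescence.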
ClpP mod – qHTS Assay for Activators of ClpP; hit rate 1.9% among 340,000; Potency, µM (series often up to 57.5 µM), for the others: top-dose activity change, negative = active; AID 651965, 2013; purified B. subtilis ClpP, FRET peptide cleavage, 20 min; active = well fitted falling curve with a large enough effect; inconclusive = small, poorly fitted or top-dose-only effect; inactive = no such curve, though single readings can be large or run the other way; note: potency is the fitted concentration of half-maximal effect; the source files actives as falling curves though it sought activators and does not explain the sign; nearly all actives have a fitted effect of over 65% in size
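Buffer: 100 mM Tris/HCl pH8, 100 mM KCl, 0.05% low protease BSA, 2.5% glycerol, 0.01% Tween-20. ClpP 10 microg/mL final; 20 min RT; delta FRET normalized to ADEP and DMSO controls.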
D3 antag – qHTS of D3 Dopamine Receptor Antagonist: qHTS; D(3) dopamine receptor (Homo sapiens), P35462; D3R cells, DiscoveRx beta-arrestin luminescence, antagonist mode; hits give low values; max response, negative = inhibition, %; hit rate 2.5% among 360,000; AID 652054, 2013; in the data active = max response below about -50%; inconclusive = no clear call, values can overlap the other calls; note: % is set by controls: 0 for no effect and ±100 for the full control effect
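Cells plated overnight at 1500 cells/well, then exposed to library compounds with dopamine controls for 90 minutes at 37 degrees C. DiscoveRx reagent added for 30–60 minutes at room temperature; luminescence read, quantitative HTS format.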
IL-1B inflam inh – qHTS for Inhibitors of Inflammasome Signaling: IL-1-beta AlphaLISA Primary Screen; THP-1 LPS/ATP IL-1B secretion, AlphaLISA, 16 h; hits give low values; activity change, % at 57.5 µM; hit rate 4.7% among 360,000; AID 743279, 2014; in the data active = activity change below about -50%; inconclusive = mostly about -30% to -49%; note: % is set by controls: 0 for no effect and ±100 for the full control effect
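Secreted IL-1B measured by AlphaLISA bead assay after 16 h compound exposure of THP-1 cells; compounds (final up to 57.5 uM) added 1 h before LPS (250 ng/mL) and ATP (1.25 mM) stimulation; lower signal means less secretion.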
DRD3 agonist – qHTS of D3 Dopamine Receptor Agonist: qHTS; D(3) dopamine receptor (Homo sapiens), P35462; D3R DiscoveRx beta-arrestin cells, luminescence, 90 min; max activation, %; hit rate 0.58% among 410,000; AID 652048, 2013; in the data active = max activation above about 30%; note: 0% is about no effect
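Cells at 1500/well, incubated overnight, then treated with pinned compounds (dopamine as control) for 90 min at 37 degrees C. DiscoveRx reagent added for 30 - 60 minutes at room temperature; luminescence read.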
Starred values were filed as active, the others as inactive; ? = inconclusive; · = no result given. Sampled rows, rich in hits. Any-hit rate of the full collection: about 21%. Unless noted, calls come from the whole dose curve; as a rule, active = well fitted inhibition curve with a large enough effect; inconclusive = small, poorly fitted or top-dose-only effect; inactive = flat fitted curve, though single readings scatter.

SMILES	DT40 TDP1 no CPT	DT40 TDP1 CPT	ClpP mod	D3 antag	IL-1B inflam inh	DRD3 agonist
COc1cc(/C=C(\C#N)C(N)=O)cc(CSc2nc3ccccc3s2)c1O	14.6µM*	14.6µM*	·	·	·	·
Oc1ccc2ccccc2c1N=Nc1ccccc1F	?	2.9%	?	1.5	1.5	5.9
CC1CCN(S(=O)(=O)N2CCC(C(=O)NCc3ccccc3Cl)CC2)CC1	13µM*	?	-1.0%	·	·	-9.0
Cc1cc(-c2ccc(NS(=O)(=O)c3ccccc3)c(C)c2)ccc1NS(=O)(=O)c1ccccc1	11.6µM*	13µM*	·	-28.3	15.1	-8.7
Cc1c(C(=O)NC2CC2)oc2ccccc12	-23.0%	3.1%	-1.8%	-1.8	-19.9	-1.5
CC(/C=N/N1CCN(c2ccc(C)cc2)CC1)=C\c1ccccc1	-7.0%	7.2%	0.9%	4.8	-16.9	-22.9
Cc1ccc(CSc2nc(=O)c3c(C)cc(C)nc3n2C2CC2)cc1	20.6µM*	20.6µM*	1.0%	·	·	-18.3
COc1ccc(CC(=O)Nc2cc(S(C)(=O)=O)ccc2Cl)cc1S(=O)(=O)N1CCOCC1	1.3%	-2.1%	-1.4%	-20.7	11.6	3.4
CCc1sc(C(=O)NCCc2ccc(S(N)(=O)=O)cc2)cc1Br	16.4µM*	?	·	-8.6	?	-2.3
O=C(Nc1cccc(C(=O)O)c1)/C(=C\c1ccccc1)NC(=O)c1cccc2ccccc12	10.8%	-0.9%	-4.0%	13.0	6.7	0.7
Cc1ccc(C#CC[N+]2(CC#Cc3ccc(C)cc3)CCCCC2)cc1	0.0291µM*	0.461µM*	-5.2%	0.6	-86.0*	-7.3
O=C(NCC(=O)N(Cc1ccccc1)C(C(=O)NCC1CCCO1)c1ccccc1)c1ccco1 (stereo unspecified)	-29.8%	-10.5%	·	1.3	-16.6	-1.1
COc1ccc(NC(=O)Cn2cc(C(C)=O)c3ccccc32)cc1	?	5.17µM*	1.3%	25.9	48.5	7.7
CC(C)=C1SC(N2CCN(Cc3ccccc3)CC2)=NC1=O	-25.7%	-9.8%	-0.3%	17.6	-11.8	1.5
CCOC(=O)Cc1cc(=O)[nH]c(/N=C(\N)Nc2ccc(C)c(C)c2)n1	?	?	·	-6.2	0.0	1.1
Cc1ccc(NC(=O)CCNS(=O)(=O)c2ccc3c(c2)CCC(=O)N3)cc1	15.3%	-8.8%	0.7%	9.4	9.6	-1.8
CS(=O)(=O)c1ccc(Cl)c(NC(=O)CNC(=O)c2ccc3c(c2)OCO3)c1	-1.7%	-7.7%	·	4.8	39.3	-12.0
CCN1CCN(C(=O)c2ccc(Cn3c(=O)[nH]c4cc(OC)c(OC)cc4c3=O)cc2)CC1	-21.4%	-18.8%	15.8µM*	-10.5	12.4	-3.0
CCOc1ccc(CNC(=O)Nc2ccccc2)cc1	6.1%	6.7%	-1.0%	4.7	-13.6	6.6
Fc1ccc(-[n+]2nc(Nc3ccccc3)sc2-c2cccc(Cl)c2Cl)cc1	?	?	-0.9%	-18.8	-3.9	-11.9
COc1ccc(-c2cc(C(F)(F)F)n3nc(C(=O)Nc4cc(C(F)(F)F)ccc4Cl)cc3n2)cc1OC	?	14.7%	-0.1%	·	·	6.4
COc1ccccc1-c1nc(S(=O)(=O)c2ccccc2)c(N2CCC(C)CC2)o1	3.66µM*	23.1µM*	-10.8%	·	·	7.9
CCOC(=O)C1=CN(Cc2cccc(F)c2)S(=O)(=O)N(C)C1c1ccc2ccccc2c1 (stereo unspecified)	?	-54.9%	-2.3%	22.6	25.2	15.0
Cc1ccc(S(=O)(=O)C(CNC(=O)c2ccc(F)c(F)c2)c2ccco2)cc1 (stereo unspecified)	?	16.4µM*	0.1%	·	·	2.7
O=C(O)c1ccc2c(=O)n(-c3ccc(F)c(Cl)c3)c(=S)[nH]c2c1	-10.1%	3.0%	·	-7.4	22.7	1.7

Compound activity from PubChem.
